Reference: PubChem BioAssay AID1259415 (National Center for Advancing Translational Sciences (NCATS), 2018)
Values joined by “and” are separate entries in the source; they are usually repeats but may differ in a detail not shown here. Identical values can stand only once. Hit rate of the full screen: of about 410,000 compounds, about 18,000 (4.4%) were called active. Roughly 7% stayed inconclusive and do not appear here. Cut-off read from the data, not from the text of the source: active = activity change below about -60%; inconclusive = no clear call, values can overlap the other calls; inactive = above about -39%. The sample as a whole holds a higher share of actives than the screen did.

Test: qHTS Assay for inhibitors of the human cytomegalovirus (HCMV)
Settings: HFF cells, HCMV-luciferase reporter, 72 h; at 57.5 µM; hits give low values
Outline: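 After 16 h attachment at 37C, HFF cells received test compound and HCMV-luciferase (1 PFU/cell); reporter luminescence read 72 h later, data normalized against buffer-only and known inhibitor Salinomycin.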
% is set by controls: 0 for no effect and ±100 for the full control effect.

Row | SMILES | activity change, negative = inhibition
1 | CC(C)OC(=O)c1sc2nc3c(cc2c1N)C(=O)CCC3 | 45.7% (inactive)
2 | COc1ccc(C(=O)Nc2cc(S(=O)(=O)N3CCCC3)ccc2Cl)cc1 | -31.9% (inactive)
3 | CC1=NN(C(=O)CCCc2ccccc2)C(O)(C(F)(F)F)C1 (configuration not stated) | -24.1% (inactive)
4 | Cc1c(C)c(C)c(S(=O)(=O)N2CCC3(CC2)OCCO3)c(C)c1C | -6.48% (inactive)
5 | CC1=NNC(=O)C1CC(=O)N/N=C/c1ccncc1 (configuration not stated) | 42.5% (inactive)
6 | O=C(CSc1nnc2c(n1)[nH]c1ccccc12)NC1CCCCC1 | -65.5% (active)
7 | O=C1C=C(NCCNc2c(F)c(F)c(CO)c(F)c2F)CCC1 | 74.7% (inactive)
8 | Cc1ccc(-n2nc(C)c3c(C)cc(=O)n(CC(=O)Nc4ccc(C(C)C)cc4)c32)cc1 | 11% (inactive)
9 | CCOC(=O)c1[nH]c(C)c(CCC(=O)N2CCN(c3ccccc3)CC2)c1C | -11% (inactive)
10 | COc1cccc(NC(=O)C(=O)NCC(c2ccc3c(c2)OCO3)N2CCN(C)CC2)c1 (configuration not stated) | 44% (inactive)
11 | CCCC(=O)N1CCN(c2nc3c(OC)ccc(C)c3s2)CC1 | 0.538% (inactive)
12 | CCOC(=O)C1=C(N)N(c2ccc(C)cc2)C2=C(C(=O)CCC2)C1c1cccs1 (configuration not stated) | -86.5% (active)
13 | Cc1ccc(-c2csc(NC3OC(=O)c4ccccc43)n2)cc1 (configuration not stated) | 0% (active)
14 | O=C(COc1ccccc1)N1CCN=C1SCc1cccc(F)c1 | -11.8% (inactive)
15 | Cc1ccc(-c2cc(N)n(Cc3cccc(Cl)c3)n2)cc1 | -21.8% (inactive)
16 | CCOC(=O)c1cnc(-n2nc(C)cc2C)nc1NNc1cc(C)nc(-c2ccccc2)n1 | -1.83% (inactive)
17 | Cc1ccc(CS(=O)(=O)CCC(=O)NC2CC2)cc1 | -21.8% (inactive)
18 | O=C1C=C(c2ccnc3cc(Cl)ccc23)C[C@@H](c2ccc3c(c2)OCO3)C1 | -66.7% (active)
19 | CC(=O)NC(c1ccccc1)c1nc(-c2ccccc2C)cs1 (configuration not stated) | -25.4% (inactive)
20 | CC(=O)Nc1c(C)nn(-c2ccccc2)c1N1CCC(C(=O)Nc2cc(Cl)ccc2C)CC1 | 54.8% (inactive)
21 | O=C(NCCc1csc(-c2ccc(C(F)(F)F)cc2)n1)C(=O)Nc1ccc(F)c(Cl)c1 | -16.3% (inactive)
22 | CCOc1cc2[nH]c(=S)n(CCCN3CCCC3=O)c(=O)c2cc1OCC | -13% (inactive)
23 | CCc1nc(C)cn1S(=O)(=O)c1cc([N+](=O)[O-])ccc1Cl | -98.5% (active)
24 | CCOC(=O)c1ccc(NC(=O)Cn2c(=O)cc(C)c3c(C)nn(-c4cccc(F)c4)c32)cc1 | 2.32% (inactive)
25 | Cn1nccc1/C=N\NC(=O)c1ccc(Cl)cc1 | 45.6% (inactive)
26 | CN(C)C(CNC(=O)c1cccc(C#N)c1)c1ccco1 (configuration not stated) | -2.12% (inactive)
27 | CC(=O)N1CCCc2cc(S(=O)(=O)N3CCCC(C(=O)N4CCN(c5cccc(Cl)c5)CC4)C3)ccc21 (configuration not stated) | -72.9% (active) and -95.8% (active)
